For assay [1], the system named is Staphylococcus aureus. Put plainly: Antibacterial activity against Staphylococcus aureus MRSA ATCC 43300 (CO-ADD:GP_020); MIC in CAMBH media using NBS plates, by Resazurin F(560/590). Format: functional. Particulars: Concentration 20 uM, ASSAY_TEST Inhibition of Bacterial Growth, detection method Resazurin, Fluorescence (ex560/em590), MEDIA CAMHB, plate type 384well, CORNING #3640, time 18 hr. (The colour change of resazurin is a common sign of viable cells or microbes.)

The test system of assay [2] is Acinetobacter baumannii. Put plainly: Antibacterial activity against Acinetobacter baumannii ATCC 19606 (CO-ADD:GN_034); MIC in CAMBH media using NBS plates, by Resazurin F(560/590). Format: functional. The following applies: Concentration 20 uM, ASSAY_TEST Inhibition of Bacterial Growth, detection method Resazurin, Fluorescence (ex560/em590), MEDIA CAMHB, plate type 384well, CORNING #3640, time 18 hr.

For assay [3], the system named is Escherichia coli. Briefly: Antibacterial activity against Escherichia coli ATCC 25922 (CO-ADD:GN_001); MIC in CAMBH media using NBS plates, by Resazurin F(560/590). Type of assay: functional. Particulars: Concentration 20 uM, ASSAY_TEST Inhibition of Bacterial Growth, detection method Resazurin, Fluorescence (ex560/em590), MEDIA CAMHB, plate type 384well, CORNING #3640, time 18 hr.

In assay [4] the test system is Klebsiella pneumoniae. The following applies: Concentration 20 uM; ASSAY_TEST Inhibition of Bacterial Growth; detection method Absorption (OD600); MEDIA CAMHB; plate type 384well; NBS; CORNING #3640; time 18 hr.
For assay [5], the system named is Candida albicans. Particulars: 20 µM.
Assay [6] has as its system Cryptococcus neoformans. Particulars: Concentration 20 uM; ASSAY_TEST Inhibition of Fungal Growth; detection method Resazurin; Absorption (OD600-OD570); plate type 384well; NBS; CORNING #3640.

Drawing on ChEMBL document CHEMBL4296182, “CO-ADD screening of NIH NCI Diversity Set V”, this text covers Inhibition for 25 molecules.

For part of these data: Measured potencies and affinities stand elsewhere.

The term Inhibition denotes the relative decrease from the control value, in per cent.

As to `N#Cc1nnn2c1nc(N)c1c(Cl)cccc12`, the Inhibition was 11.84% in assay [1]; 9.93% in assay [2]; 2.46% in assay [3]; 14.13% in assay [4]; 1.33% in assay [5]; -4.78% in assay [6].
With `C(COC1CC2CC1C1C2CC2OC21)OC1CC2CC1C1C2CC2OC21` (stereo not given), the Inhibition in assay [1] was 7.31%; in assay [2] it was 15%; in assay [3], 5.47%; in assay [4], 11.14%; in assay [5] it was -1.79%; in assay [6] it was -10.71%.
For the molecule `COc1ccc(C2OC3=Nc4cc(C)c(C)cc4NC3=C2O)cc1` (stereo not given), the Inhibition in assay [1] is 19.36%; in assay [2], 6.66%; in assay [3], 1.83%; in assay [4] it was 7.32%; in assay [5], 1.04%; in assay [6] it was -7.87%.
`CCCCN1CCN=C1S`: the Inhibition is 9.78% in assay [1]; -11.78% in assay [2]; 10.98% in assay [3]; 14.43% in assay [4]; -2.77% in assay [5]; -2.57% in assay [6].
Take `Cn1cnc2ncnn2c1=S`: the Inhibition in assay [1] is 0.31%; in assay [2], -8.2%; in assay [3] it was -1.17%; in assay [4] it was -0.39%; in assay [5], 2.7%; in assay [6] it was -8.45%.
`CC1=CN2C(c3cccc([N+](=O)[O-])c3)=NON(c3ccc(C)cn3)C2C=C1` (stereo not given): the Inhibition in assay [1] is 16.79%; in assay [2], -11.84%; in assay [3], 19.37%; in assay [4], 7.72%; in assay [5] it was 17.2%; in assay [6] it was 0.26%.
Turning to `C=CCc1ccccc1OCC(=O)O`, the Inhibition in assay [1] is 3.16%; in assay [2], -9.95%; in assay [3] it was 10.02%; in assay [4], 15.59%; in assay [5] it was 5.01%; in assay [6], 1.51%.
On to `c1ccc(-c2nnc3oc(-c4cccs4)nn23)cc1`, for which the Inhibition is -2.52% in assay [1]; -16.04% in assay [2]; 4.88% in assay [3]; 16.29% in assay [4]; 19.4% in assay [5]; 28.69% in assay [6].
Take `CCOC(=O)c1c(N=C(S)NC)sc2c1CCCC2`: the Inhibition was -2.15% in assay [1]; 0.51% in assay [2]; 7.45% in assay [3]; 1.7% in assay [4]; 6.72% in assay [5]; -11.99% in assay [6].
Consider `CC1=Nc2ccccc2/C1=C\c1c(C)[nH]c2ccccc12`, for which the Inhibition in assay [1] is 7.03%; in assay [2], 6.7%; in assay [3] it was 0.88%; in assay [4] it was 14.94%; in assay [5] it was 6.28%; in assay [6] it was -2.97%.
As to `CN(C)S(=O)(=O)c1ccccc1N=C=S`, the Inhibition in assay [1] is 19.33%; in assay [2], 5.01%; in assay [3] it was 10.9%; in assay [4], 5.89%; in assay [5], 4.38%; in assay [6], -9.71%.
Take `Nc1ccc(C(=O)Nc2cccc(N)c2)cc1`: the Inhibition in assay [1] was 4.61%; in assay [2], -10.29%; in assay [3], 5.56%; in assay [4] it was 4.23%; in assay [5], 0.06%; in assay [6], -9.54%.
For `CCOC(=O)c1c(C)nc(C)c(C(=O)OCC)c1-c1cccnc1`, the Inhibition was -3.54% in assay [1]; 13% in assay [2]; -4.27% in assay [3]; 5.06% in assay [4]; 0.35% in assay [5]; -2.16% in assay [6].
`O=CN/C=C\c1cc(O)ccc1O`: the Inhibition in assay [1] was -18.33%; in assay [2], -7.5%; in assay [3], -8.61%; in assay [4], 6.52%; in assay [5] it was 4.27%; in assay [6] it was 7.81%.
Take `CC(C)NC(=O)Nc1cccc(Cl)c1`: the Inhibition in assay [1] was 12.4%; in assay [2] it was 7.15%; in assay [3], 6.41%; in assay [4], 8.52%; in assay [5], -1.88%; in assay [6] it was -9.01%.
With `Oc1ccc(/C=C\c2cnccn2)cc1`, the Inhibition is 3.99% in assay [1]; -7.27% in assay [2]; 16.94% in assay [3]; 16.23% in assay [4]; 1.24% in assay [5]; -11.21% in assay [6].
In the case of `O=C(O)/C=C\c1cc2c(cc1[N+](=O)[O-])OCO2`, the Inhibition in assay [1] was 16.17%; in assay [2], -13.7%; in assay [3] it was 7.39%; in assay [4], 10.81%; in assay [5] it was 3.76%; in assay [6], -6.94%.
For `CC1=C(C(N)=O)S(=O)(=O)c2ccccc21`, the Inhibition was 7.64% in assay [1]; -12.26% in assay [2]; 14.02% in assay [3]; 8.77% in assay [4]; 2.88% in assay [5]; -16.62% in assay [6].
For `NC(CC(=O)Nc1cc(C(F)(F)F)ccc1Cl)=NO`, the Inhibition was 9.76% in assay [1]; -1.74% in assay [2]; -6.61% in assay [3]; 22.22% in assay [4]; 3.79% in assay [5]; -11.78% in assay [6].
As to `Nc1cc([N+](=O)[O-])ccc1N1C(=O)CCCC1=O`, the Inhibition in assay [1] is 5.36%; in assay [2], 15.02%; in assay [3], -8.9%; in assay [4] it was 10.57%; in assay [5], 7.24%; in assay [6], -9.22%.
`Cn1ncc2c(Sc3ccc(Cl)cc3)ncnc21`: the Inhibition is -1.32% in assay [1]; 15.79% in assay [2]; -1.92% in assay [3]; 2.06% in assay [4]; 4.47% in assay [5]; -10.69% in assay [6].
For the molecule `O=C1OCC/C1=C\c1ccc(O)cc1`, the Inhibition in assay [1] is -0.41%; in assay [2], -7.68%; in assay [3], 4.86%; in assay [4] it was 11.2%; in assay [5], 3.18%; in assay [6] it was 0.19%.
With `O=NC1=C(c2cccc([N+](=O)[O-])c2)Nc2ccccc2S1`, the Inhibition in assay [1] is 0.76%; in assay [2], 0.77%; in assay [3], -6.48%; in assay [4] it was 32.11%; in assay [5], 13.1%; in assay [6], -8.32%.
As for `COc1cc2oc3cc(C)oc(=O)c3c2cc1OC`, the Inhibition in assay [1] is 14.15%; in assay [2], 0.41%; in assay [3], 8.42%; in assay [4] it was 14.11%; in assay [5] it was 1.88%; in assay [6], -16.92%.
As for `Nc1ccc2c(c1Cl)C(=O)c1ccc(N)c(Cl)c1C2=O`, the Inhibition in assay [1] is 3.14%; in assay [2], -5.21%; in assay [3], 14.11%; in assay [4], 8.12%; in assay [5] it was -1.01%; in assay [6], 17.48%.
